We go through seven compounds from PubChem BioAssay (NCATS).

Records with an inconclusive call do not appear. Activity calls are given as the source filed them. Unless noted, the call rests on the fitted dose curve; in most records, active means well fitted curve in the direction sought with a large enough effect; inconclusive means small, poorly fitted or top-dose-only effect, or another doubt; inactive means no such curve, though single readings can be large; an effect the other way counts as inactive or inconclusive.

Experiment [1] is described as follows: qHTS Assay for Lipid Storage Modulators (AID 1519; calls by dose curve; on activity change, negative = inhibition: on the % scale 0 is the no-effect control and ±100 the full control effect). To be noted: Drosophila S3 cells, BODIPY lipid droplet/cell ratio, laser cytometry, cells loaded with oleic acid; for activity change, negative = inhibition: at 25.7 µM (top of the series). In short, it runs like this: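 Cells seeded at 5,000 per well were treated with compounds over a concentration series and loaded with oleic acid (400 uM, as added). Lipid droplet fluorescence (488 nm excitation, 500-530 nm channel) was read by laser-scanning cytometry and normalized to 20 uM Triacsin C.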

In experiment [2] the target is ATP-dependent 6-phosphofructokinase (Trypanosoma brucei brucei) (UniProt O15648). Nature of the experiment: qHTS Assay to Find Inhibitors of T. brucei phosphofructokinase: hit validation (AID 492961). Further: on the % scale 0 is the no-effect control and ±100 the full control effect. As to conditions: T. brucei PFK, ADP-Glo luminescence; series mostly up to 24.3 µM. The method, boiled down: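 Luminescence from ADP-Glo reports ADP generated as T. brucei PFK (1.25 nM) phosphorylates 0.5 mM fructose-6-phosphate using 0.1 mM ATP. Reactions ran 45 min at room temperature, pH 8.0.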
Sequence of ATP-dependent 6-phosphofructokinase (Trypanosoma brucei brucei) (O15648 whole entry, looked up): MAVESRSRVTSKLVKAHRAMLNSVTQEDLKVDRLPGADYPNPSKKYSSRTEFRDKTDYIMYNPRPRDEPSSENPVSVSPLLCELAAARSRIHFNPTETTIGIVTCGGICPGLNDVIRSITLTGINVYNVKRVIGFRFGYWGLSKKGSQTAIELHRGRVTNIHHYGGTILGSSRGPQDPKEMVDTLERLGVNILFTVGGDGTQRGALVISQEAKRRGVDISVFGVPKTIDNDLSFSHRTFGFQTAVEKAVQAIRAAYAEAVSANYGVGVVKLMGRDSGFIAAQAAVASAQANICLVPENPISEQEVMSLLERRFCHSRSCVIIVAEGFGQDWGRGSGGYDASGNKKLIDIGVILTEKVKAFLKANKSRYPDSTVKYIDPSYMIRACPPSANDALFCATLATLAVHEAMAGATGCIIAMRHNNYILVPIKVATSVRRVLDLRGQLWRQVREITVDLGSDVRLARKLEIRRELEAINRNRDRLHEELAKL

In experiment [3] the target is Ubiquitin carboxyl-terminal hydrolase 1 (Homo sapiens) (UniProt O94782). Nature of the experiment: Inhibitors of USP1/UAF1: Pilot qHTS (AID 504865).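 Further: rhodamine fluorescence freed from ubiquitin-rhodamine substrate followed over time; top concentration of the series differs between compounds; on the % scale 0 is the no-effect control and ±100 the full control effect; nearly all actives have a fitted effect of over 35% in size.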 To be noted: purified USP1/UAF1, Ub-rhodamine cleavage fluorescence; series mostly up to 114 µM. In short, it runs like this: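 In 50mM HEPES pH 7.8 containing 0.5mM EDTA, 1mM TCEP, 0.1 mg/ml BSA and 0.01% Tween-20, 1nM USP1/UAF1 is exposed to compound for 15 min, then Ub-Rho (150nM final) is added and fluorescence is read over time.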
Sequence of Ubiquitin carboxyl-terminal hydrolase 1 (Homo sapiens) (O94782 whole entry, looked up): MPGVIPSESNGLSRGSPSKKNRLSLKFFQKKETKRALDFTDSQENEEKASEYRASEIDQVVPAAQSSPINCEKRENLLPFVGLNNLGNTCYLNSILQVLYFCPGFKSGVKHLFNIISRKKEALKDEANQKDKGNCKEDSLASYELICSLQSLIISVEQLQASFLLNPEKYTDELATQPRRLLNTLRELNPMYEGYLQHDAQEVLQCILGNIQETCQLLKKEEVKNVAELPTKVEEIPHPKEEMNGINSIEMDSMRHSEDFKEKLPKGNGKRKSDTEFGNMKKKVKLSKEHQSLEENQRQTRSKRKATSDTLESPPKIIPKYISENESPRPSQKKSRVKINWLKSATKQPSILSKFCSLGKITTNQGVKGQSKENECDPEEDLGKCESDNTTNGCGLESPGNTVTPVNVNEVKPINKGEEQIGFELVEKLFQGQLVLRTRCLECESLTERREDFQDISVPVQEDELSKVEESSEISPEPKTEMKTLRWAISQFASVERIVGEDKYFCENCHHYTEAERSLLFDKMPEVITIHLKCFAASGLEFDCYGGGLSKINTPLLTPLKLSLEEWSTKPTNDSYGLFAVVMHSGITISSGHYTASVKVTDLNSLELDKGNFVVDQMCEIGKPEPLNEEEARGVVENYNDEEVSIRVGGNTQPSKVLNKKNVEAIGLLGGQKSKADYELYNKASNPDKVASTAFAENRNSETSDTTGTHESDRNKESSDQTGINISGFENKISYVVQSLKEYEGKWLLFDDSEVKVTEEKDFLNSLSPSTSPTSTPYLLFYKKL

For experiment [4], the target named is Luciferin 4-monooxygenase (Photinus pyralis) (UniProt P08659). Briefly: Biochemical firefly luciferase enzyme assay for NPC (AID 624030).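 Further: purified P. pyralis luciferase at 10 nM with luciferin and ATP substrate; 0% = DMSO and -100% = full luciferase inhibition by PTC124 control; nearly all actives have a fitted effect of over 70% in size.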 As to conditions: purified P. pyralis luciferase, luminescence, 5 min; series mostly up to 24.9 µM. In short, it runs like this:
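Purified P. pyralis luciferase at 10 nM in 50 mM Tris Acetate (final), luminescence read within 5 minutes of enzyme addition to compounds. Activity normalised to PTC124 versus DMSO; concentration-response curves classed by r2, magnitude and activity.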

The nature of experiment [5]: qHTS profiling for inhibitors of Plasmodium falciparum proliferation (AID 504749). Further: nearly all actives have a fitted effect of over 60% in size. Further: potency means the concentration at half of the fitted maximal effect.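 On activity, negative = inhibition: 0% = DMSO vehicle and full inhibition = artemisinin control.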 To be noted: P. falciparum in erythrocytes, SYBR Green DNA, 72 h, at 12.8 µM (top of the series). The method, boiled down:
(§1)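 Readout was DNA-dye fluorescence from lysed cultures, ex 485/em 535 nm. Parasitized red cells had grown 72 h with compound; data scaled between 0.29 uM artemisinin and DMSO wells and corrected using vehicle-only plates.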

A further experiment deals with 3D7. The description is as above. As to conditions: P. falciparum in erythrocytes, SYBR Green DNA, 72 h; series mostly up to 12.8 µM. The method, boiled down:
as §1

A further experiment relates to C2A. The description is as above. To be noted: P. falciparum in erythrocytes, SYBR Green DNA, 72 h; series mostly up to 12.8 µM. In short, it runs like this:
as §1

The next experiment deals with CP201. Described as above. As to conditions: P. falciparum in erythrocytes, SYBR Green DNA, 72 h; series mostly up to 12.8 µM. The method, boiled down: as §1
The next experiment deals with CP211. The description is as above. To be noted: P. falciparum in erythrocytes, SYBR Green DNA, 72 h; series mostly up to 12.8 µM. The method, boiled down:
as §1

For a further experiment, the system named is CP237. The description is as above. As to conditions: P. falciparum in erythrocytes, SYBR Green DNA, 72 h; series mostly up to 12.8 µM. The method, boiled down: as §1
A further experiment concerns CP252. The experiment is described as above. To be noted: P. falciparum in erythrocytes, SYBR Green DNA, 72 h; series mostly up to 12.8 µM. The method, boiled down: as §1
The test system of a further experiment is CP262. The experiment is described as above. To be noted: P. falciparum in erythrocytes, SYBR Green DNA, 72 h; series mostly up to 12.8 µM. The method, boiled down:
as §1

In a further experiment the test system is CP268. The experiment is described as above. As to conditions: P. falciparum in erythrocytes, SYBR Green DNA, 72 h; series mostly up to 12.8 µM. The method, boiled down: as §1
In another experiment the test system is CP305. The experiment is described as above. As to conditions: P. falciparum in erythrocytes, SYBR Green DNA, 72 h; series mostly up to 12.8 µM. In short, it runs like this:
as §1

The next experiment deals with CP315. The description is as above. As to conditions: P. falciparum in erythrocytes, SYBR Green DNA, 72 h; series mostly up to 12.8 µM. In short, it runs like this: as §1
For the next experiment, the system named is CP329. The description is as above. To be noted: P. falciparum in erythrocytes, SYBR Green DNA, 72 h; series mostly up to 12.8 µM. The method, boiled down:
as §1

The next experiment has as its system HB3. Described as above. To be noted: P. falciparum in erythrocytes, SYBR Green DNA, 72 h; series mostly up to 12.8 µM. In short, it runs like this:
as §1

The subject of the next experiment is JCK. The experiment is described as above. As to conditions: P. falciparum in erythrocytes, SYBR Green DNA, 72 h; series mostly up to 12.8 µM. In short, it runs like this: as §1
Another experiment relates to PAD. The experiment is described as above. As to conditions: P. falciparum in erythrocytes, SYBR Green DNA, 72 h; series mostly up to 12.8 µM. In short, it runs like this:
as §1

A further experiment has as its system PC49. The description is as above. As to conditions: P. falciparum in erythrocytes, SYBR Green DNA, 72 h; series mostly up to 12.8 µM. The method, boiled down:
as §1

Where [6] appears, read: measured here: cell count channel max response.
The mark [7] stands for this setting: measured here: lipid channel max response.

Sequence of Luciferin 4-monooxygenase (Photinus pyralis) (P08659 whole entry, looked up): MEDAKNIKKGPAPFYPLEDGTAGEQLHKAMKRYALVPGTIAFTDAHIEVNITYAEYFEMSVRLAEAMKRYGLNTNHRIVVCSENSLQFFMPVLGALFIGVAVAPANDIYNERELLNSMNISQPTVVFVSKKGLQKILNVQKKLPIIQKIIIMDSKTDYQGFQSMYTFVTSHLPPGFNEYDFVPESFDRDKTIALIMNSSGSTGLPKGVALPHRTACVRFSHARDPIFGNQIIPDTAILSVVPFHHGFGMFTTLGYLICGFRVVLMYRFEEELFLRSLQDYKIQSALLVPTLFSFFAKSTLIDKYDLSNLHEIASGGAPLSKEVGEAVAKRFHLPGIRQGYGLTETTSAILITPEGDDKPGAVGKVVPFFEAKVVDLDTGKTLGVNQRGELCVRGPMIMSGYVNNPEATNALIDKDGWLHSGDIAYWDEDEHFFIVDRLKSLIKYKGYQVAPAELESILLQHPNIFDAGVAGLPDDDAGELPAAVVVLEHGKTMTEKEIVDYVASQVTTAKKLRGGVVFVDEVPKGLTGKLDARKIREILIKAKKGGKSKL

In the case of `CC(C)(CO)[C@H](O)C(=O)NCCC(=O)O`, the activity change, negative = inhibition in experiment [1] was -0.81% (inactive). Also, the max response in [1] (setting [6]) was determined as 7.75%; in [1] (setting [7]), 6.98%.

For `CCN(CC)CCOC(=O)[C@@H](Cc1cccc2ccccc12)C[C@@H]1CCCO1`, in experiment [1], the activity change, negative = inhibition was -5.4% (inactive). The max response in experiment [1] (setting [6]) was -1.15%; in experiment [1] (setting [7]), -7.84%. Besides, the compound was classed as inactive in experiment [2]. The Potency result (in [3]; in experiment [4]; in the experiment on 3D7; with C2A; in the experiment with CP201; in the experiment on CP211) was “inactive” throughout. Moreover, the Potency entry in the experiment with CP237, in the experiment with CP252, in the experiment with CP262, in the experiment with CP268, in the experiment on CP305 and in the experiment with CP315 was “inactive” in each case. For the same compound, the Potency result in the experiment with CP329, in the experiment on HB3, in the experiment with JCK, in the experiment on PAD and in the experiment with PC49 was “inactive” in each case. The activity, negative = inhibition was 5.1% (inactive) in experiment [5] (parasite line A) and 10% (inactive) in experiment [5] (parasite line B).

In the case of `CN1CCC[C@@H](CC2c3ccccc3Sc3ccccc32)C1`, in experiment [1], the activity change, negative = inhibition was -5.3% (inactive). In addition, the max response in experiment [1] (setting [6]) was -0.662%; in [1] (setting [7]), -6.24%. Moreover, the result in experiment [2] was inactive. Besides, the Potency result (in [3]; in [4]; in the experiment on C2A; with CP211; in the experiment on CP252; with CP262) was “inactive” each time. Also, the Potency result in the experiment with CP315, with CP329, in the experiment on HB3, in the experiment with PAD and in the experiment with PC49 was “inactive” each time. Moreover, the activity, negative = inhibition in [5] (parasite line A) was -16.3% (inactive).

With `CC1=CC(=O)C2=C(C)CC[C@@H]3[C@@H](OC(=O)[C@H]3C)[C@H]12`, the activity change, negative = inhibition in experiment [1] was 0.93% (inactive). Further, the max response is -15.8% in experiment [1] (setting [6]) and -14.8% in experiment [1] (setting [7]). In addition, the Potency result in experiment [3] is “inactive”.

Consider `CC#C[C@@]1(O)CC[C@H]2[C@@H]3CCC4=CC(=O)CCC4=C3[C@H](c3ccc(N(C)C)cc3)C[C@]21C`, for which the activity change, negative = inhibition in experiment [1] is 0.174% (inactive). For the same compound, the values for the max response in experiment [1] (setting [6]) and in experiment [1] (setting [7]) were -7.59% and -5.96%, respectively.

As for `NC[C@@H]1O[C@H](O[C@H]2[C@H](O)[C@H](O[C@@H]3O[C@H](CO)[C@@H](O)[C@H](N)[C@@H]3O)[C@@H](N)C[C@H]2N)[C@@H](O)[C@H](O)[C@@H]1O`, the activity change, negative = inhibition in experiment [1] is -4.16% (inactive). In addition, the max response in [1] (setting [6]) is -1.61%; in [1] (setting [7]) it was -7%. Further, in experiment [2], the call was inactive. Also, the Potency result (in experiment [4]; with 3D7; with C2A; in the experiment on CP201; with CP211; in the experiment on CP237) was “inactive” throughout. Also, the Potency result in the experiment with CP252, in the experiment on CP262, with CP268, in the experiment on CP305, in the experiment on CP315 and with CP329 was “inactive” in each case. In addition, the Potency entry in the experiment on HB3, with JCK, with PAD and in the experiment on PC49 was “inactive” in each case. In addition, the activity, negative = inhibition in [5] (parasite line A) was 3.46% (inactive); in experiment [5] (parasite line B) it was 7.68% (inactive).

As to `C[C@@H](CNC1CCCCC1)OC(=O)c1ccccc1`, in experiment [1], the activity change, negative = inhibition is -3.84% (inactive). Besides, the figures for the max response in experiment [1] (setting [6]) and in experiment [1] (setting [7]) were -16.8% and -19.5%, respectively. Besides, the result in [2] was inactive. Moreover, the Potency entry (in experiment [3]; in [4]; in the experiment on C2A; in the experiment with CP201; in the experiment on CP211; with CP252) was “inactive” in each case. Besides, the Potency result in the experiment on CP262, in the experiment on CP315 and with CP329 was “inactive” in each case. Moreover, the Potency was 3.16 µM (active) in the experiment on CP237, 3.98 µM (active) in the experiment with HB3 and 3.16 µM (active) in the experiment with PAD.
